# Hit rate of the full screen: of about 16,000 compounds, about 4,000 (25%) were called active. Roughly 26% stayed inconclusive and do not appear here. The call rests on the fitted dose curve; in most records, active means well fitted curve in the direction sought with a large enough effect; inconclusive means small, poorly fitted or top-dose-only effect, or effect the other way; inactive means no such curve, though single readings can be large or run the other way. A selection follows.
# Target: Cytochrome P450 2C9 (Homo sapiens) (UniProt P11712)
# Sequence (P11712 whole entry, looked up): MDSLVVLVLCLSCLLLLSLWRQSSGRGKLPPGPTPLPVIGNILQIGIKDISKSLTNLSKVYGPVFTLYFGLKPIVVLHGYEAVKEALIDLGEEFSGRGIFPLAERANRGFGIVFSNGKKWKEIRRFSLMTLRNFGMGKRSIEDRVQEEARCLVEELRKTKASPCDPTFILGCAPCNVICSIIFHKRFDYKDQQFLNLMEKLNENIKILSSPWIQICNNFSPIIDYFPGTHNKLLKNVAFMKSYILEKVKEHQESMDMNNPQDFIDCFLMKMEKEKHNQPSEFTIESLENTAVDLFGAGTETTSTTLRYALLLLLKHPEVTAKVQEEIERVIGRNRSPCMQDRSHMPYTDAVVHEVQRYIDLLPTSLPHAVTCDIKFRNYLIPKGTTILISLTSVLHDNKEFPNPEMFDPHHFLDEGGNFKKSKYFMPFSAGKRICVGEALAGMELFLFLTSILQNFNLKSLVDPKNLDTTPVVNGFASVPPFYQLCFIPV
# Test: Cytochrome panel assay with activity outcomes
# Conditions: recombinant CYP, pro-luciferin dealkylation, luminescence, p450-cyp2c9; series mostly up to 57.1 µM; activity, negative = inhibition: at the top concentration
# On the % scale 0 is the no-effect control and ±100 the full control effect.
Compound,"activity, negative = inhibition",AC50
O=C(c1cnccn1)N1CCC2(CC1)CCN(c1ccccn1)CC2,0.265% (inactive),–
Nc1ncnc2nc(N3CCN(CCO)CC3)[nH]c12,-3.79% [at 11.4 µM] (inactive),–
Cn1c(=O)c2c(nc(C(=N)SCC(=O)O)n2C)n(C)c1=O,-13.3% [at 11.4 µM] (inactive),–
O=C(Nc1ccccc1)N1CC2(CCN(C(=O)c3cnccn3)CC2)C1,9.15% (inactive),–
CCCn1c(CC)nc([N+](=O)[O-])c1S(=O)(=O)c1ccccc1,5.38% (inactive),–
CN(CCCNC(=O)C1CCC(=O)N1Cc1ccccc1Cl)c1ccccc1 (centres undefined),-22.6% (inactive),–
Cc1ccccc1NC(=S)NN1CCN(C)CC1,-10.3% (inactive),–
COc1ccc(CNc2ccnc(-c3ccc4c(c3)OCO4)n2)c(OC)c1,-25.6% [at 2.29 µM] (inactive),–
O=C(c1c(O)c2ccc(Cl)cc2[nH]c1=O)C1CC1,-5.08% (inactive),–
COc1cccc(OC)c1C(=O)Nc1cc(C)on1,-22% (inactive),–
C/C(=N\NC(=O)COc1ccc([N+](=O)[O-])cc1)C(C)(C)C,-13.3% (inactive),–
CCOC(=O)CC(Nc1nc(N2CCOCC2)nc(N2CCOCC2)n1)c1ccccc1Cl (centres undefined),–,4.47 µM (active)
O=C(c1ccncc1)N1CCC2(CC1)CN(c1ccccc1)C2,–,2.51 µM (active)
O=C(Nc1ccn(Cc2ccccc2F)n1)c1ccc(COc2cc(Cl)ccc2Cl)o1,–,0.447 µM (active)
C#CCn1c(=O)c2c(ncn2C)n(C)c1=O,3.22% (inactive),–
COC(=O)[C@@H]1CC[C@H](C)[C@@H](c2ccc(C)cc2)N1C(=O)c1ccc(/C=N\OC[C@@H](C)[C@H](OCc2ccccc2)C(C)C)cc1,-24.2% [at 11.4 µM] (inactive),–
O=C(NC12CC3CC(CC(C3)C1)C2)N1CCN(c2nc(-c3ccccc3)cs2)CC1,–,12.6 µM (active)
O=C(c1ccncc1)N1CCC2(CC1)CN(c1ccc(-c3ccccc3)cc1)C2,-20.9% (inactive),–
Cc1nc2cncnc2n(Cc2ccccc2)c1=O,–,15.8 µM (active)
CCCCCCCCCCCCCCCC(=O)NC(C)C,-0.628% (inactive),–
CCCS(=O)(=O)N1CCCC(C(=O)NCCCN2CCN(c3ccc(F)cc3)CC2)C1 (centres undefined),2.11% (inactive),–
O=C(O)c1c2c(c(O)c3c1CN(C1CCCCC1)CO3)OCN(C1CCCCC1)C2,-1.96% [at 11.4 µM] (inactive),–
CN(C)c1nccc(N(Cc2ccccc2)Cc2ccccc2)c1C#N,–,2.24 µM (active)

Compound,"activity, negative = inhibition",AC50
Cc1ccccc1NC(=O)C1CC(=O)N(c2ccc3c4c(cccc24)CC3)C1 (centres undefined),12.2% (inactive),–
Cc1nonc1NC(=O)N1CCCC1,9.91% (inactive),–
O=C(O)CSc1sc(=S)sc1SCC(=O)O,-27.2% (inactive),–
CNC[C@H](O)[C@H](O)[C@H](O)[C@H](O)CO,-13.8% [at 25.6 µM] (inactive),–
CC1CCN(CC(=O)N2c3ccccc3Sc3cc4ccccc4cc32)CC1,-17.9% [at 11.4 µM] (inactive),–
COCC(=O)N1CCC2(CC1)CCN(c1cccc(-c3ccccc3)c1)CC2,-12.7% (inactive),–
Cc1c2c(nc3c(C(=O)NC4CCCC4)cnn13)CCCC2,-21.3% (inactive),–
COc1ccc(/C(C#N)=C/c2c(-c3ccc(Cl)cc3)nc3c(C)cccn23)cc1,–,5.01 µM (active)
CC(C)=CCC/C(C)=C/CO/N=C1/C[C@@H](O)[C@@H](O)[C@@H]2[C@H]3C(=O)N(c4ccc(F)cc4F)C(=O)[C@@H]3CC[C@@H]12,-4.09% [at 11.4 µM] (inactive),–
COc1ccccc1NC(=O)CN1CCN(CC(=O)Nc2ccc(OCc3ccccc3)cc2)CC1,–,2.24 µM (active)
Cc1nc2cnc(N3CCOCC3)nc2n(C)c1=O,-21.1% (inactive),–
O=C(Cc1ccccc1)N/N=C/c1cc(Br)c(Br)o1,–,14.1 µM (active)
COC(=O)C/C=C\[C@@H](C)[C@@H](/C=N\O[C@@H]1O[C@H](COC(C)=O)[C@H](OC(C)=O)[C@H](OC(C)=O)[C@H]1OC(C)=O)OC,-21% [at 11.4 µM] (inactive),–
Cn1cc(-c2nc3cnc(Oc4ccccc4)nc3n(C)c2=O)c2ccccc21,9.76% (inactive),–
CCO[P@]1(=O)OC[C@@H]2O[C@H](n3cnc4c(N)ncnc43)[C@H](O)[C@@H]2O1,-1.07% [at 11.4 µM] (inactive),–
COc1ccc(-c2csc(N3C(=N)SCC3=O)n2)cc1,–,3.55 µM (active)
COc1ccc(-n2c(=O)c(C)nc3cnc(N4CCOCC4)nc32)cc1,-29.2% (inactive),–
CN(C)CCNc1oc(COc2ccc(Cl)cc2Cl)nc1C#N,22.6% (inactive),–
COc1ccccc1CCn1c(=O)c(-c2cc(F)cc(F)c2)nc2cncnc21,–,1.58 µM (active)
CCOC(=O)NCN1C(=O)C2C3C=CC(C3)C2C1=O (centres undefined),-3.37% (inactive),–
O=C(N/N=C/c1ccccn1)c1ccc(Br)o1,-46.8% (inactive),–
C=C(CC1([C@@H](NP(=O)(c2ccccc2)c2ccccc2)[C@H]2C[C@@H]2CCCC)CC1)c1ccccc1,–,10 µM (active)
c1ccc(CNc2ncnc3ccc(-c4cccnc4)cc23)cc1,8.31% [at 2.29 µM] (inactive),–

Compound,"activity, negative = inhibition",AC50
COc1ccccc1-c1ccc2ncnc(N3CCOCC3)c2c1,-16.7% [at 2.29 µM] (inactive),–
CCCCC(C=O)NC(=O)C(CC(C)C)NC(=O)OCc1ccccc1 (centres undefined),-10.4% (inactive),–
COc1ccccc1-c1cc(NCc2cnc(C)cn2)ncn1,9.42% [at 2.29 µM] (inactive),–
Cc1noc(C)c1C(=O)OCC(=O)NC(c1ccccc1)c1ccccc1,–,11.2 µM (active)
O[C@]1(c2ccccc2)c2ccccc2NC2=NCCN21,3.96% [at 11.4 µM] (inactive),–
CCN[C@@H]1C[C@H](C)S(=O)(=O)c2sc(S(N)(=O)=O)cc21,-6.9% [at 25.6 µM] (inactive),–
COc1ccc2c(c1)N(CC[C@H]1CCCCN1C)c1ccccc1S2,-3.81% [at 11.4 µM] (inactive),–
O=c1[nH]c2cc(Cl)ccc2c(O)c1-c1cccc(Oc2ccccc2)c1,-21.6% (inactive),–
CCOc1cc(/C=C2/C(=N)N3C=CSC3=NC2=O)ccc1OCCCOc1ccccc1C,–,0.631 µM (active)
Cc1cnn(-c2cc(N/N=C/c3ccccc3)ncn2)c1,-16% (inactive),–
N#Cc1ccc(OC(=O)c2ccc(N=C(N)N)cc2)cc1,12.7% [at 11.4 µM] (inactive),–
Cc1ccc(CCN2CC(C(=O)NCCN3CCOCC3)CC2=O)cc1 (centres undefined),-10.2% (inactive),–
Cc1cc([N+](=O)[O-])nn1CC(=O)NNC(=S)Nc1ccc(F)cc1,-30% (inactive),–
Cc1ccc(C)c(Cn2c(C(=O)OC(C)C)cc3c2ccn3C)c1,–,8.91 µM (active)
Clc1ccc(Nc2ncn[nH]2)cc1,-21.5% (inactive),–
O=C1CCCC=C1[C@@H](O)COCc1ccccc1,3.8% [at 11.4 µM] (inactive),–
CCCC[C@@H]1C[C@H]1C(NC(=O)c1cccnc1)c1ccc(-c2ccccc2)cc1 (some centres undefined),–,5.01 µM (active)
NC(N)=NC(=O)c1nc(Cl)c(N2CCCCCC2)nc1N,–,inactive
O=C(c1ccco1)N1CCC[C@@]2(CCN(Cc3nccs3)C2)C1,-3.46% (inactive),–
COc1ccc(CC(=O)NCCN2CCCC2)cc1,8.79% (inactive),–
CC(=O)c1cc2c(cc1NC(=O)CCCC(=O)O)OCO2,0.864% (inactive),–
CCCCCn1c(CN2CCCCC2C)nc2c1c(=O)n(C)c(=O)n2C (centres undefined),–,15.8 µM (active)
Cc1ccc(C2Nc3ccccc3C(=O)N2Cc2ccco2)cc1 (centres undefined),–,3.16 µM (active)

Compound,"activity, negative = inhibition",AC50
CC(C)(C)NC(=S)Nc1ccc(Nc2ccccc2)cc1,–,7.08 µM (active)
Cc1noc(C)c1C(=O)N1CCC[C@@]2(CCN(c3ncccn3)C2)C1,-5.51% (inactive),–
O=C(O)CC[C@@H](NC(=O)c1ccccc1C(=O)O)C(=O)O,–,inactive
COc1ccc2nccc(SCC(=O)O)c2c1,-6.85% [at 11.4 µM] (inactive),–
CCOC(=O)C1CN(S(=O)(=O)c2cccc(C(F)(F)F)c2)c2cc(CC(=O)OC)ccc2O1 (centres undefined),–,6.31 µM (active)
CN(C)Cc1ccccc1-c1cncnc1NCc1cccs1,-10.6% [at 2.29 µM] (inactive),–
N[C@@H](Cc1ccccc1)C(=O)O,13.9% [at 11.4 µM] (inactive),–
CC1CCCC(C)N1C(=O)c1ccccc1Nc1ccc(SC(F)F)cc1 (centres undefined),–,7.08 µM (active)
Nc1c(OCC(=O)O)ccc2cc(S(=O)(=O)O)ccc12,-7.12% [at 11.4 µM] (inactive),–
COC(=O)c1c(-c2cc(OC)c(OC)c(OC)c2)c2ccnc(OCc3ncccn3)c2c(=O)n1Cc1ccnc(C)c1,–,12.6 µM (active)
CC(C/C=N/NC(=O)COc1cc(Cl)ccc1Cl)c1ccccc1 (centres undefined),–,10 µM (active)
NC(=O)C[C@H](NC(=O)Cc1ccc(O)cc1O)C(=O)O,-3.79% (inactive),–
CO/N=C(\C)CCN1CCCc2nc(C)c(C)cc21,-0.836% [at 11.4 µM] (inactive),–
COC(=O)[C@@]1(Cc2ccc(F)cc2)[C@H]2c3cc(C(=O)N4CCCC4)n(CCN4CNCC4=O)c3C[C@H]2CN1C(=O)c1ccccc1,–,7.94 µM (active)
C[N+](C)([O-])CCC=C1c2ccccc2CCc2ccccc21,-29.7% [at 11.4 µM] (inactive),–
O=C(CCc1ccccc1)NNC(=S)NC(=O)c1ccccc1,–,15.8 µM (active)
CC(=O)NC(Cc1ccc(F)cc1)C(=O)O (centres undefined),7.48% (inactive),–
CCNc1ncc2nc(CCc3ccccc3)c(=O)n(CCC#N)c2n1,–,6.31 µM (active)
CN1CCN(c2ncnc3ccc(-c4ccc5c(c4)OCO5)cc23)CC1,14.7% [at 2.29 µM] (inactive),–
COC(=O)c1cccc(NC(=O)CCCOc2ccccc2)c1,–,3.16 µM (active)
